Only a sample is shown.
aSyn UTR act: Activators working through SNCA 5'UTR binding (MLPCN). alpha-synuclein 5'UTR reporter, activators screen. activity score, % (tested at 7.5 µM), hits read low. actives 7.1% (n = 300,000); in the data active = activity score below about -60%
Numbers stand for hits.

Results for Clc1ccc(-c2nnc(-c3ccco3)o2)cc1 ?
aSyn UTR act: -203.1

How did O=C(O)c1ccc(COc2ccc3ccccc3c2)o1 do in these assays?
aSyn UTR act: -157

What do the screens show for `CCc1sc(C(=O)Nc2cccc(C(C)=O)c2)cc1C`?
aSyn UTR act: -77.4

How did O=C(NCCc1c[nH]c2ccccc12)c1ccc(F)cc1F do in these assays?
aSyn UTR act: -145

What do the screens show for `N#C/C(=C1/CCCCCN1)c1nc2ccccc2[nH]1`?
aSyn UTR act: -127.2

What do the screens show for `Cc1cn(CCC(=O)Nc2ccccc2N2CCOCC2)c2ccccc12`?
aSyn UTR act: -105.9

Results for COC(=O)CCC(=O)Oc1ccc(OC(=O)CCC(=O)OC)cc1 ?
aSyn UTR act: -61.5

Results for COC(=O)Nc1nnc(/C=C/c2ccc(OC)cc2)s1 ?
aSyn UTR act: -109

Results for c1coc(CNc2nc(-c3cccs3)cs2)c1 ?
aSyn UTR act: inactive

What do the screens show for `COc1ccccc1C(=O)Nc1cc2ccccc2oc1=O`?
aSyn UTR act: -172.2

What do the screens show for `Oc1ccc(/C=C/c2cnccn2)cc1`?
aSyn UTR act: -171

How did Cc1cc(C)n(-c2nc(NCCN(C)C)c3c4c(sc3n2)CCCC4)n1 do in these assays?
aSyn UTR act: inactive

How did Cn1c(=O)oc2cc(S(=O)(=O)CCC(=O)Nc3ccccc3)ccc21 do in these assays?
aSyn UTR act: -64

What do the screens show for `Cc1nn(-c2ccccc2)c(Cl)c1/C=N/NC(=O)c1ccco1`?
aSyn UTR act: -106

What do the screens show for `COc1ccc(/C=N/Nc2nc3ccccc3[nH]2)c(OC)c1OC`?
aSyn UTR act: -108.5

What do the screens show for `CCC(=O)Nc1nonc1-c1nc2ccccc2n1Cc1cccc2ccccc12`?
aSyn UTR act: inactive

How did COc1ccc(Cl)cc1C(=O)Nc1nc2ccc(S(C)(=O)=O)cc2s1 do in these assays?
aSyn UTR act: -73

Results for Cc1noc(C(=O)Nc2ccc(F)c(Cl)c2)c1Cl ?
aSyn UTR act: -70.4

What do the screens show for `O=C(NC1CCCC1)c1noc2c1CCCCC2`?
aSyn UTR act: -134

How did COc1cccc(NC(=O)C2=COCCO2)c1 do in these assays?
aSyn UTR act: -64

Results for O=C1Nc2ccccc2S/C1=C\C(=O)N1CCCC1 ?
aSyn UTR act: -140

What do the screens show for `CNc1ncc(C(=O)c2ccc(Cl)c(Cl)c2)s1`?
aSyn UTR act: -148.5

How did O=C(NCCSc1ccccc1)c1ccccc1 do in these assays?
aSyn UTR act: -191

How did CCCNc1nc(C)nc2c1cnn2CCc1ccccc1 do in these assays?
aSyn UTR act: -105

What do the screens show for `N#Cc1cc2cc3c(cc2nc1SCC(=O)N1CCOCC1)OCCO3`?
aSyn UTR act: inactive

Results for CNc1nc(N2CCc3ccccc32)ncc1F ?
aSyn UTR act: -109

How did COc1ccnc(N=CNOCc2ccc(C)cc2)c1C#N do in these assays?
aSyn UTR act: -100

Results for Cc1csc(NC(=O)c2sccc2C)n1 ?
aSyn UTR act: -68

Results for Cc1cccc(OCC(=O)N2CCC(c3ccccc3)C2)c1 (stereo not drawn) ?
aSyn UTR act: -158

Results for COC(=O)c1ccc(Cn2nc(C)cc2C)cc1 ?
aSyn UTR act: -71

What do the screens show for `O=C(NNC(=O)C(c1ccccc1)c1ccccc1)c1ccccn1`?
aSyn UTR act: inactive

What do the screens show for `O=C1/C(=C/c2cccnc2)CCc2c1[nH]c1ccccc21`?
aSyn UTR act: -126

What do the screens show for `Cc1ccc2nc(CSc3nc(C)ccc3C#N)[nH]c2c1`?
aSyn UTR act: inactive

Results for Nc1cc2nn(-c3ccccc3)nc2cc1Cl ?
aSyn UTR act: -157

What do the screens show for `CCOc1ccc(NC(=O)c2ccc3snnc3c2)cc1`?
aSyn UTR act: -120

How did O=C(NCc1ccco1)c1ccc2c(c1)C(=O)c1ccccc1-2 do in these assays?
aSyn UTR act: -76.8

How did Cc1cc(C(=O)Nc2sc3c(c2C#N)CCC3)no1 do in these assays?
aSyn UTR act: -107

What do the screens show for `O=C(Nc1nc2ccccc2s1)c1ccccc1[N+](=O)[O-]`?
aSyn UTR act: -153

What do the screens show for `Cc1ccc(COc2ccccc2-c2cc(C(=O)N/N=C/c3cccnc3)[nH]n2)cc1`?
aSyn UTR act: -77

Results for O=C(Nc1ccc(OC(F)(F)F)cc1)c1cnccn1 ?
aSyn UTR act: -195.0

Results for COc1ccccc1C(=O)N(C)c1nnc(-c2ccccc2)s1 ?
aSyn UTR act: -117.3

What do the screens show for `CC1=NN(c2nc(-c3ccc(C)cc3)cs2)C(=O)C1N=Nc1ccc(C(N)=O)cc1` (stereo not drawn)?
aSyn UTR act: inactive

How did CCC(C)[C@H](NC(=O)[C@@H]1Cc2ccccc2CN1)C(=O)Nc1ccc2c(c1)OCO2 (stereo partly drawn) do in these assays?
aSyn UTR act: -101

How did Cc1csc2ncc(C(=O)Nc3cccc(C(F)(F)F)c3)c(=O)n12 do in these assays?
aSyn UTR act: -128

Results for CCN(C(=O)c1ccccc1F)c1nc(-c2ccc(OC)cc2)cs1 ?
aSyn UTR act: -199

How did CC(=O)Nc1ccc(Nc2ncnc3c2cnn3-c2ccccc2)cc1 do in these assays?
aSyn UTR act: -110

How did CCN(CC)C(=O)c1sc(NC(=O)c2ccc3c(c2)OCO3)c(C(N)=O)c1C do in these assays?
aSyn UTR act: -105

What do the screens show for `CC(C)CCOCC(=O)Nc1cccc(C(=O)O)c1`?
aSyn UTR act: -72.9

Results for CS(=O)(=O)c1ccc2nc(NC(=O)c3cc4ccccc4o3)sc2c1 ?
aSyn UTR act: -167

What do the screens show for `O=C(Nc1ccccc1Cl)c1ccc2nc(N3CCOCC3)sc2c1`?
aSyn UTR act: -98.8

Results for CN(C)c1ccc(CNc2ccc3c(c2)ncn3C(C)(C)C)cc1 ?
aSyn UTR act: -62

How did COc1ccc(OCc2cc(C(=O)N(C)Cc3cc(C4CC4)n[nH]3)no2)c(Cl)c1 do in these assays?
aSyn UTR act: -189

Results for Cc1cc(NC(=O)CSc2nc3ccccc3cc2C#N)no1 ?
aSyn UTR act: -158

What do the screens show for `CCCOc1ccc(C2=NNC(=O)CC2)cc1`?
aSyn UTR act: inactive

What do the screens show for `CC(C)Oc1cccc(-c2cc(C(=O)N3CCN(c4ncccn4)CC3)c3ccccc3n2)c1`?
aSyn UTR act: -64

How did Cc1ccnc(NS(=O)(=O)c2ccc(NC(=O)COc3ccccc3)cc2)n1 do in these assays?
aSyn UTR act: inactive

What do the screens show for `Cc1cccc(NC(=O)Cn2nnc3ccccc32)c1`?
aSyn UTR act: -103.7

Results for c1ccc(Nc2nc(-c3ccccn3)cs2)cc1 ?
aSyn UTR act: -145.1

How did Clc1ccc(-c2noc(CN3CCOCC3)n2)cc1 do in these assays?
aSyn UTR act: -86

What do the screens show for `S=C(Nc1nc2c(s1)CCCC2)NC1CC1`?
aSyn UTR act: -92.3

How did O=C(Cc1cccs1)NCc1cccc(Cl)c1 do in these assays?
aSyn UTR act: -88

How did Oc1ccccc1CNc1ccc(Br)cn1 do in these assays?
aSyn UTR act: -300.0

What do the screens show for `CCC(=O)NCCc1nc2cc(NC(=O)c3cccc([N+](=O)[O-])c3)ccc2n1C`?
aSyn UTR act: -70

Results for Cc1nc(NC(=O)CN2CCOCC2)sc1-c1ccccc1 ?
aSyn UTR act: -74

Results for CCc1cc(C(=O)O)c(NC(=O)/C=C/c2ccc(OC)cc2)s1 ?
aSyn UTR act: -119.4

How did COc1ccc(Cc2nc3ccc(C(=O)N4CCOCC4)cc3o2)cc1 do in these assays?
aSyn UTR act: -125.4

What do the screens show for `COc1ccc(OC)c(NS(=O)(=O)c2ccc(SC)cc2)c1`?
aSyn UTR act: -161.0
